Assay [1] can be described thus: NCI Yeast Anticancer Drug Screen. Data for the rad50 strain (AID 155).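 Note: 0% = growth of vehicle-only cultures of the same strain.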 The settings on record: S. cerevisiae rad50 strain growth inhibition, active compounds read high. The gist of the method: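 DNA repair mutant yeast, compound exposure, growth read-out; inhibition is taken relative to vehicle.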
Assay [2] is described as follows: NCI Yeast Anticancer Drug Screen. Data for the mec2-1 strain (AID 157). As to conditions: S. cerevisiae mec2-1 strain, active compounds read high. In outline:
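Growth inhibition is read against vehicle-treated controls after compound exposure of the mec2-1 yeast strain, which is defective in DNA damage repair or cell cycle control.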

Assay [3] is described as follows: NCI Yeast Anticancer Drug Screen. Data for the sgs1 mgt1 strain (AID 161).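 Note: 0% = growth of cultures given vehicle only.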 The settings on record: S. cerevisiae sgs1 mgt1 strain, active compounds read high. In outline:
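Yeast cells carrying a defined DNA-repair defect were exposed to test compounds. Growth inhibition was measured relative to vehicle-treated controls.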

Assay [4] is described as follows: NCI Yeast Anticancer Drug Screen. Data for the cln2 rad14 strain (AID 165).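 Note: 0% = growth equal to vehicle treated cultures.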 As to conditions: S. cerevisiae cln2 rad14 strain, active compounds read high. In outline:
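Growth inhibition, relative to vehicle-treated controls, is the read-out. The test organism is a yeast strain with defined genetic alterations, cln2 rad14.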

Assay [5] in a line: NCI Yeast Anticancer Drug Screen. Data for the bub3 strain (AID 167). The settings on record: S. cerevisiae bub3 mutant strain, active compounds read high. In outline:
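In this screen, a yeast mutant lacking normal mitotic checkpoint function is challenged with compound. Relative growth versus vehicle gives the inhibition value.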

Assay [6] is described as follows: NCI Yeast Anticancer Drug Screen. Data for the mlh1 rad18 strain (AID 175). As to conditions: S. cerevisiae mlh1 rad18 strain growth inhibition, active compounds read high. In outline:
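Cells of a genetically altered yeast strain, deficient in DNA damage repair, were treated with compound. Their growth was then compared with that of vehicle-treated cultures to give inhibition.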

The mark [7] stands for this setting: at 5.0 µM (retest, dose inferred, filed as 0.5).
[8] abbreviates: at 50.0 µM (retest, dose inferred, filed as 5.0).

Compounds without any hit were thinned out: in the full panel of roughly 79,000, 15% have a hit. Unmarked numbers belong to inactive results. Active and inactive are the calls of the source. Cut-off read from the data, not from the text of the source: active = growth inhibition above about 70%; inactive = the rest.

The values below come from PubChem BioAssay (NCI).

For `O=[N+]([O-])c1cc2c([N+](=O)[O-])cccc2o1`, the growth inhibition is 15% in assay [1] (setting [7]); 98% (active) in assay [1] (setting [8]); 95.9% (active) in assay [1] (at 50.0 µM); 8% in assay [2] (setting [7]); 99% (active) in assay [2] (setting [8]); 99.7% (active) in assay [2] (at 50.0 µM). Besides, the growth inhibition in assay [3] (setting [7]) was 19%; in assay [3] (setting [8]), 99% (active); in assay [3] (at 50.0 µM) it was 99.2% (active); in assay [4] (setting [7]) it was 0%; in assay [4] (setting [8]), 99% (active); in assay [4] (at 50.0 µM) it was 97.3% (active). Moreover, the growth inhibition in assay [5] (setting [7]) is 7%; in assay [5] (setting [8]), 98% (active); in assay [5] (at 50.0 µM), 99.5% (active); in assay [6] (setting [7]), 74% (active); in assay [6] (setting [8]) it was 99% (active); in assay [6] (at 50.0 µM), 99.5% (active).

For the molecule `CCC[CH2][Sn]([CH2]CCC)([S]C1=NCCS1)[S]C1=NCCS1`, the growth inhibition in assay [1] (setting [7]) was 96% (active); in assay [1] (setting [8]) it was 96% (active); in assay [1] (at 50.0 µM), 90.7% (active); in assay [2] (setting [7]), 97% (active); in assay [2] (setting [8]) it was 97% (active); in assay [2] (at 50.0 µM), 90.7% (active). Further, the growth inhibition was 97% (active) in assay [3] (setting [7]); 97% (active) in assay [3] (setting [8]); 90.9% (active) in assay [3] (at 50.0 µM); 95% (active) in assay [4] (setting [7]); 95% (active) in assay [4] (setting [8]); 89.7% (active) in assay [4] (at 50.0 µM). Also, the growth inhibition in assay [5] (setting [7]) is 95% (active); in assay [5] (setting [8]) it was 95% (active); in assay [5] (at 50.0 µM), 88.3% (active); in assay [6] (setting [7]), 96% (active); in assay [6] (setting [8]) it was 96% (active); in assay [6] (at 50.0 µM), 86.5% (active).

In the case of `CC(=O)[CH-]C(=O)c1ccccc1.CC(=O)[CH-]C(=O)c1ccccc1.C[C@]12CCC(=O)C=C1CC[C@@H]1C2CC[C@@]2(C)C1CC[C@@H]2[O-].C[C@]12CCC(=O)C=C1CC[C@@H]1C2CC[C@@]2(C)C1CC[C@@H]2[O-].Cl.[Ti+4]` (some centres undefined), the growth inhibition is 41% in assay [1] (setting [7]); 78% (active) in assay [1] (setting [8]); 76.8% (active) in assay [1] (at 50.0 µM); 35% in assay [2] (setting [7]); 84% (active) in assay [2] (setting [8]); 70.8% (active) in assay [2] (at 50.0 µM). Further, the growth inhibition in assay [3] (setting [7]) is 39%; in assay [3] (setting [8]), 85% (active); in assay [3] (at 50.0 µM), 78.8% (active); in assay [4] (setting [7]) it was 26%; in assay [4] (setting [8]), 48%; in assay [4] (at 50.0 µM), 50.9%. Further, the growth inhibition in assay [5] (setting [7]) is 37%; in assay [5] (setting [8]), 86% (active); in assay [5] (at 50.0 µM), 76.5% (active); in assay [6] (setting [7]), 47%; in assay [6] (setting [8]), 84% (active); in assay [6] (at 50.0 µM), 73.2% (active).

Regarding `C=CCCCCCCCCC(=O)O` (tested in a mixture with another compound), the growth inhibition is -3% in assay [1] (setting [7]); 12% in assay [1] (setting [8]); 23.1% in assay [1] (at 50.0 µM); -3% in assay [2] (setting [7]); 8% in assay [2] (setting [8]); 63.3% in assay [2] (at 50.0 µM). For the same molecule, the growth inhibition in assay [3] (setting [7]) was -9%; in assay [3] (setting [8]) it was 27%; in assay [3] (at 50.0 µM), 53%; in assay [4] (setting [7]), 6%; in assay [4] (setting [8]), 72% (active); in assay [4] (at 50.0 µM), 96.8% (active). Besides, the growth inhibition in assay [5] (setting [7]) is -7%; in assay [5] (setting [8]) it was 7%; in assay [5] (at 50.0 µM) it was 40.4%; in assay [6] (setting [7]), -7%; in assay [6] (setting [8]) it was 48%; in assay [6] (at 50.0 µM) it was 83% (active).

On to `C/C=C(\C)C(=O)OC1C(C)=C2C(C1OC(=O)CCCCC)C(C)(OC(C)=O)CC(OC(=O)CCC)C1(O)C2OC(=O)C1(C)O` (centres undefined), for which the growth inhibition in assay [1] (setting [7]) is 26%; in assay [1] (setting [8]), 85% (active); in assay [1] (at 50.0 µM), 77.6% (active); in assay [2] (setting [7]) it was 15%; in assay [2] (setting [8]), 86% (active); in assay [2] (at 50.0 µM), 83.5% (active). For the same molecule, the growth inhibition in assay [3] (setting [7]) is 20%; in assay [3] (setting [8]), 91% (active); in assay [3] (at 50.0 µM), 74.8% (active); in assay [4] (setting [7]) it was 34%; in assay [4] (setting [8]) it was 95% (active); in assay [4] (at 50.0 µM) it was 82.6% (active). Further, the growth inhibition is 17% in assay [5] (setting [7]); 92% (active) in assay [5] (setting [8]); 73.4% (active) in assay [5] (at 50.0 µM); 34% in assay [6] (setting [7]); 87% (active) in assay [6] (setting [8]); 67.6% in assay [6] (at 50.0 µM).

Consider `O=C1CCC[N]1[Hg][N]1CCCC1=O`, for which the growth inhibition in assay [1] (setting [7]) is 44%; in assay [1] (setting [8]), 46%; in assay [1] (at 50.0 µM), 93.2% (active); in assay [2] (setting [7]), 40%; in assay [2] (setting [8]), 51%; in assay [2] (at 50.0 µM), 94.6% (active). Also, the growth inhibition was 99% (active) in assay [3] (setting [7]); 99% (active) in assay [3] (setting [8]); 94.2% (active) in assay [3] (at 50.0 µM); 66% in assay [4] (setting [7]); 97% (active) in assay [4] (setting [8]); 92% (active) in assay [4] (at 50.0 µM). Further, the growth inhibition in assay [5] (setting [7]) was 99% (active); in assay [5] (setting [8]) it was 98% (active); in assay [5] (at 50.0 µM), 93.8% (active); in assay [6] (setting [7]), 33%; in assay [6] (setting [8]) it was 51%; in assay [6] (at 50.0 µM), 92.8% (active).

For the molecule `C=CCC[CH2][Sn]([c]1ccccc1)([c]1ccccc1)[c]1ccccc1`, the growth inhibition in assay [1] (setting [7]) was 98% (active); in assay [1] (setting [8]) it was 93% (active); in assay [1] (at 50.0 µM), 99.5% (active); in assay [2] (setting [7]), 99% (active); in assay [2] (setting [8]) it was 98% (active); in assay [2] (at 50.0 µM), 99.5% (active). In addition, the growth inhibition in assay [3] (setting [7]) is 99% (active); in assay [3] (setting [8]) it was 98% (active); in assay [3] (at 50.0 µM), 99.4% (active); in assay [4] (setting [7]), 98% (active); in assay [4] (setting [8]) it was 96% (active); in assay [4] (at 50.0 µM), 98.2% (active). Moreover, the growth inhibition in assay [5] (setting [7]) was 97% (active); in assay [5] (setting [8]), 97% (active); in assay [5] (at 50.0 µM), 99% (active); in assay [6] (setting [7]) it was 99% (active); in assay [6] (setting [8]), 97% (active); in assay [6] (at 50.0 µM), 99.4% (active).

In the case of `C1CC[CH]([Sn]([CH]2CCCCC2)[CH]2CCCCC2)CC1.C1CC[CH]([Sn]([CH]2CCCCC2)[CH]2CCCCC2)CC1`, the growth inhibition in assay [1] (setting [7]) is 2%; in assay [1] (setting [8]), 34%; in assay [1] (at 50.0 µM), 31.5%; in assay [2] (setting [7]) it was 0%; in assay [2] (setting [8]), 34%; in assay [2] (at 50.0 µM), 63.3%. In addition, the growth inhibition was 4% in assay [3] (setting [7]); 17% in assay [3] (setting [8]); 75.7% (active) in assay [3] (at 50.0 µM); 3% in assay [4] (setting [7]); -9% in assay [4] (setting [8]); -30.2% in assay [4] (at 50.0 µM). The growth inhibition is 3% in assay [5] (setting [7]); -2% in assay [5] (setting [8]); 9.5% in assay [5] (at 50.0 µM); 0% in assay [6] (setting [7]); 4% in assay [6] (setting [8]); 87.9% (active) in assay [6] (at 50.0 µM).
